This is an account of results in ChEMBL document CHEMBL3988442, “University of Dundee, Small-Polar-MMV Screening Library” (2021).

For part of these data: Entries with a potency or affinity are not part of this list.

Holding throughout (set-up): scale not given: direction of the effect not stated beside the values
For assay [1], the target named is Protein translocase subunit SecA (Escherichia coli (strain K12)) (UniProt P10408). Nature of the assay: Assay to Identify E. coli SecA ATPase Inhibitors. The format is functional. The conditions noted are these: 30 µM.
Protein translocase subunit SecA (Escherichia coli (strain K12)), sequence (P10408 whole entry): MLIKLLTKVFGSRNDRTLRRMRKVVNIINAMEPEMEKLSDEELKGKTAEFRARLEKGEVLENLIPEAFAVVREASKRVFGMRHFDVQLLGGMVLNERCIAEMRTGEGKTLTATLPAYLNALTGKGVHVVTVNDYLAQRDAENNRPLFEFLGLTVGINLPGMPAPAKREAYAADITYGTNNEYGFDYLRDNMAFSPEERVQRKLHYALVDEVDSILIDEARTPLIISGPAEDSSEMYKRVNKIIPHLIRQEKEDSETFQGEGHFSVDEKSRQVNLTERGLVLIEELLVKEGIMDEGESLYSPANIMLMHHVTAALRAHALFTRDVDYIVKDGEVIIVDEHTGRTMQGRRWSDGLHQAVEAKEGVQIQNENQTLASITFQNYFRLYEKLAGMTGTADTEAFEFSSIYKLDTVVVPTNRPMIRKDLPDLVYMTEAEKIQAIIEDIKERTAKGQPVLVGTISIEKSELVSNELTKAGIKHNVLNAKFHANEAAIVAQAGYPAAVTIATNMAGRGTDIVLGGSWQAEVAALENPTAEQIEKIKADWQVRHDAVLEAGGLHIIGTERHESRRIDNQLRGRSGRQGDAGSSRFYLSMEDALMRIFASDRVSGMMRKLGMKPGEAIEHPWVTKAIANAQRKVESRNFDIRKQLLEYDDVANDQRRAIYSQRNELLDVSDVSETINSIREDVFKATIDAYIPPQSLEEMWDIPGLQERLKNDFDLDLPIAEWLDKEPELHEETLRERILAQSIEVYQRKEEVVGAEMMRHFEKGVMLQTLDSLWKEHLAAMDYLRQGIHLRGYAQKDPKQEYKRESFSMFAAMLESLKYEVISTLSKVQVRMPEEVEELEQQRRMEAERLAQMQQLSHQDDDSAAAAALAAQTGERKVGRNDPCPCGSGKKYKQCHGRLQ
Assay [2] deals with T1, Ubiquitin-activating enzyme e1, putative (Leishmania donovani (strain BPK282A1)) (UniProt E9BSI1).
T1 sequence (whole entry): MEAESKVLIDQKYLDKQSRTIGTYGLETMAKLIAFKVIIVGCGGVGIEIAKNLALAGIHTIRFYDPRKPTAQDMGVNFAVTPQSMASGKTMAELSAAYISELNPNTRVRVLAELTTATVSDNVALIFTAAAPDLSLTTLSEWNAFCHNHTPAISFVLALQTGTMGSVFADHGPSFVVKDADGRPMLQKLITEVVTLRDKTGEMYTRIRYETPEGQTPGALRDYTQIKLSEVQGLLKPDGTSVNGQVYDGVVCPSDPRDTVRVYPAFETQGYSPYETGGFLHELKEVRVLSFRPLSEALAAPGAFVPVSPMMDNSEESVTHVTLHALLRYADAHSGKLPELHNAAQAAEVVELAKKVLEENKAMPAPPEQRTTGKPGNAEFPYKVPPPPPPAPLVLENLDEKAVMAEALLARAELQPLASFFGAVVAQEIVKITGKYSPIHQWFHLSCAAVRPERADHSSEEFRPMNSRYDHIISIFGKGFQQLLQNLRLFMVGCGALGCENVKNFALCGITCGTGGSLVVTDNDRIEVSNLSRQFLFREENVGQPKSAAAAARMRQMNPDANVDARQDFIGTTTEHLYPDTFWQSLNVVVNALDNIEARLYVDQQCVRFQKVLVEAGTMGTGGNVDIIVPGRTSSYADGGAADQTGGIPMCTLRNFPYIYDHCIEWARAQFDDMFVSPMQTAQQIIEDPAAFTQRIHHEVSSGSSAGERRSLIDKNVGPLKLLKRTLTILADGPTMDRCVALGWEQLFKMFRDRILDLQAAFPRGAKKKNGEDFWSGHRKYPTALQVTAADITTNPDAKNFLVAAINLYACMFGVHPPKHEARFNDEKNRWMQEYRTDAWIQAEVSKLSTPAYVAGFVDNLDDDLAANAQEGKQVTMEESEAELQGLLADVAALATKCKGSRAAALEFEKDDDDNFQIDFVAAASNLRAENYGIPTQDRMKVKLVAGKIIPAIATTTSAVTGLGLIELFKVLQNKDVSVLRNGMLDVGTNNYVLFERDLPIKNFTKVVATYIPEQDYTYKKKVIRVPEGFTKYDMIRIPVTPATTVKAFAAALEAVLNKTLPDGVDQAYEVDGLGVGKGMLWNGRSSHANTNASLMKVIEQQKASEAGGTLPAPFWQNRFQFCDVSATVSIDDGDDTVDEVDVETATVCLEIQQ
Description: Leishmania donovani Ubiquitin Activating Enzyme (LdE1). The format is functional. The note with it: 30 µM.

For assay [3], the target named is AMP-activated protein kinase, AMPK (Homo sapiens) (UniProt P54646+O43741+P54619+Q9UGJ0+Q9Y478+Q13131+Q9UGI9). Nature of the assay: AMP-dependent Kinase enzyme assay. An in vitro enzyme assay that detects ADP turnover that is directly proportional to AMPK activity. This uses naive AMPK that is activated during the assay with MK-8722. It is filed as functional. The conditions noted are these: 30 µM.

For assay [4], the target named is Sialic acid-binding Ig-like lectin 9 (Homo sapiens) (UniProt Q9Y336). Nature of the assay: Hs-Siglec9 ALPHAscreen SOP 20170721. The conditions noted are these: 10 µM. In general terms: In Alpha technology, singlet oxygen from a donor bead excites a nearby acceptor bead.
Sialic acid-binding Ig-like lectin 9 (Homo sapiens), sequence (Q9Y336 whole entry): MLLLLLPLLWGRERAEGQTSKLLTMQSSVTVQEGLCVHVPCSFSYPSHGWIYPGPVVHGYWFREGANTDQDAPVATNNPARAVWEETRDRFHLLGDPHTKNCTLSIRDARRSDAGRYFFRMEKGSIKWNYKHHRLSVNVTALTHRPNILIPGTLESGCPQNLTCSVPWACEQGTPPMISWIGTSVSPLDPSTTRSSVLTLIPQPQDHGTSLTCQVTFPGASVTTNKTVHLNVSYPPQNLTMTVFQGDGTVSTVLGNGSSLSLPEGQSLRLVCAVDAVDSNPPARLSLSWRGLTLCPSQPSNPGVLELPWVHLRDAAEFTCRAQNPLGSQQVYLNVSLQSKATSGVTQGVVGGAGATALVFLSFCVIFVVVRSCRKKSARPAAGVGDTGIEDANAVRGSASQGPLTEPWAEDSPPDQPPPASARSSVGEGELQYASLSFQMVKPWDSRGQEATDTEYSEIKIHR
The next assay deals with Trypanosoma cruzi. Description: Trypanosoma cruzi phosphomannomutase and mannose-1-phosphate guanylyltransferase assay. The conditions noted are these: 10 µM. The format is functional.
Assay [5] concerns the target T2, Arginase-2, mitochondrial (Homo sapiens) (UniProt P78540).
T2 sequence (whole entry): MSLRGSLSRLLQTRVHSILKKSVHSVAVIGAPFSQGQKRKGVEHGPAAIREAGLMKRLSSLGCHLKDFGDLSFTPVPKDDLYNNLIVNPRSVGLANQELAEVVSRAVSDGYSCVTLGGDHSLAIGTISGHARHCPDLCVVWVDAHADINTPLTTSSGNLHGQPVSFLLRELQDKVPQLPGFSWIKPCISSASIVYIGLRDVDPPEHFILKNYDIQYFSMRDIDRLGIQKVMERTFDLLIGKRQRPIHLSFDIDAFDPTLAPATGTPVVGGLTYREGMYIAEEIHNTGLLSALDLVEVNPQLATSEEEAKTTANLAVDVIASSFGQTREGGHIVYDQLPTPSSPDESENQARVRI
Description: in vitro enzyme assay to detect the production of urea directly proportional to the activity of Arginase II. Note: in the data most compounds retested in dose-response had high values. The format is functional. The conditions noted are these: 33.3 µM.

Assay [6] deals with T3, Proteasome subunit beta (Trypanosoma cruzi) (UniProt O96673).
T3 sequence (whole entry): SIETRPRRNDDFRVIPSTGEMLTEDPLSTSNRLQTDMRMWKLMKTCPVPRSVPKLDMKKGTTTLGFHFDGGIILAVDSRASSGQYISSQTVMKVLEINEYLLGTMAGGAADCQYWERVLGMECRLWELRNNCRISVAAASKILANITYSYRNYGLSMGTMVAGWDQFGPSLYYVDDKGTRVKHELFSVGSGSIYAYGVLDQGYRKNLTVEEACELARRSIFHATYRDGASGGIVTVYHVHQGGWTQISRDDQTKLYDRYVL
Description: Trypanosoma cruzi proteasome chymotrypsin-like activity (TcProtChymo) assay. Note: in the data most compounds retested in dose-response had high values. It is filed as functional. The note with it: 9.37 µM.

The next assay is filed under the species Homo sapiens. Description: To identify inhibition of the IFN signalling (Jak-Stat) pathway via expression of an eGFP reporter gene under the control of an IFN-stimulated response element (ISRE) containing MxA promoter. It is filed as functional. The note with it: 30 µM. Background: Reporter assays use an easily measured gene product as a stand-in for the process of interest.

Assay [7] deals with T4, Tyrosyl-tRNA synthetase, putative (Trypanosoma cruzi (strain CL Brener)) (UniProt Q4DSP6).
T4 sequence (whole entry): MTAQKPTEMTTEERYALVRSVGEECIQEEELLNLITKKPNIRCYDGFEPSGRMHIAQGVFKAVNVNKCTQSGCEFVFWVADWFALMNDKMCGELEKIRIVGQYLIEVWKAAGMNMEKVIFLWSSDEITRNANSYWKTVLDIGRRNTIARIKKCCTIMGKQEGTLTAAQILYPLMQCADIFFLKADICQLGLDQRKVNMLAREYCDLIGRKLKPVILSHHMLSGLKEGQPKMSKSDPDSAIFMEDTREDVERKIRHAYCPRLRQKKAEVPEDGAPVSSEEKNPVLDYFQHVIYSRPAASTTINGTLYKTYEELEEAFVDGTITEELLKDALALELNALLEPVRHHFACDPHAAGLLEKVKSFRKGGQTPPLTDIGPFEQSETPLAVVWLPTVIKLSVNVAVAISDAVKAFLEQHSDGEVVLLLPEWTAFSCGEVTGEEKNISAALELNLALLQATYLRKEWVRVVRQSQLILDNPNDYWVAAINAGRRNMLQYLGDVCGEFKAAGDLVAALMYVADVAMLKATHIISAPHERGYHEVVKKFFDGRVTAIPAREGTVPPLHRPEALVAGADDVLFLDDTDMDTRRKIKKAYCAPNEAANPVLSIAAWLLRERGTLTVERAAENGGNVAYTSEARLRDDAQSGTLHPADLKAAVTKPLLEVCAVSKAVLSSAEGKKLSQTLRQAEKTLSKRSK
Description: Trypanosoma cruzi tyrosyl tRNA synthetase (TcYRS) _High Tyrosine SOP. Note: in the data most compounds retested in dose-response had high values. The format is functional. The conditions noted are these: 30 µM.

For assay [8], the target named is T4, Tyrosyl-tRNA synthetase, putative (Trypanosoma cruzi (strain CL Brener)). Nature of the assay: Trypanosoma cruzi tyrosyl tRNA synthetase (TcYRS) SOP. It is filed as functional. The note with it: 30 µM.
Assay [9] concerns the target Chromo domain-containing protein 1 (Saccharomyces cerevisiae (strain ATCC 204508 / S288c) (Baker's yeast)) (UniProt P32657). Description: ScCHD-1 Enzyme Inhibition Assay. Note: in the data most compounds retested in dose-response had high values. The format is functional. The note with it: 30 µM.

Chromo domain-containing protein 1 (Saccharomyces cerevisiae (strain ATCC 204508 / S288c) (Baker's yeast)), sequence (P32657 whole entry, the tested form may be a part): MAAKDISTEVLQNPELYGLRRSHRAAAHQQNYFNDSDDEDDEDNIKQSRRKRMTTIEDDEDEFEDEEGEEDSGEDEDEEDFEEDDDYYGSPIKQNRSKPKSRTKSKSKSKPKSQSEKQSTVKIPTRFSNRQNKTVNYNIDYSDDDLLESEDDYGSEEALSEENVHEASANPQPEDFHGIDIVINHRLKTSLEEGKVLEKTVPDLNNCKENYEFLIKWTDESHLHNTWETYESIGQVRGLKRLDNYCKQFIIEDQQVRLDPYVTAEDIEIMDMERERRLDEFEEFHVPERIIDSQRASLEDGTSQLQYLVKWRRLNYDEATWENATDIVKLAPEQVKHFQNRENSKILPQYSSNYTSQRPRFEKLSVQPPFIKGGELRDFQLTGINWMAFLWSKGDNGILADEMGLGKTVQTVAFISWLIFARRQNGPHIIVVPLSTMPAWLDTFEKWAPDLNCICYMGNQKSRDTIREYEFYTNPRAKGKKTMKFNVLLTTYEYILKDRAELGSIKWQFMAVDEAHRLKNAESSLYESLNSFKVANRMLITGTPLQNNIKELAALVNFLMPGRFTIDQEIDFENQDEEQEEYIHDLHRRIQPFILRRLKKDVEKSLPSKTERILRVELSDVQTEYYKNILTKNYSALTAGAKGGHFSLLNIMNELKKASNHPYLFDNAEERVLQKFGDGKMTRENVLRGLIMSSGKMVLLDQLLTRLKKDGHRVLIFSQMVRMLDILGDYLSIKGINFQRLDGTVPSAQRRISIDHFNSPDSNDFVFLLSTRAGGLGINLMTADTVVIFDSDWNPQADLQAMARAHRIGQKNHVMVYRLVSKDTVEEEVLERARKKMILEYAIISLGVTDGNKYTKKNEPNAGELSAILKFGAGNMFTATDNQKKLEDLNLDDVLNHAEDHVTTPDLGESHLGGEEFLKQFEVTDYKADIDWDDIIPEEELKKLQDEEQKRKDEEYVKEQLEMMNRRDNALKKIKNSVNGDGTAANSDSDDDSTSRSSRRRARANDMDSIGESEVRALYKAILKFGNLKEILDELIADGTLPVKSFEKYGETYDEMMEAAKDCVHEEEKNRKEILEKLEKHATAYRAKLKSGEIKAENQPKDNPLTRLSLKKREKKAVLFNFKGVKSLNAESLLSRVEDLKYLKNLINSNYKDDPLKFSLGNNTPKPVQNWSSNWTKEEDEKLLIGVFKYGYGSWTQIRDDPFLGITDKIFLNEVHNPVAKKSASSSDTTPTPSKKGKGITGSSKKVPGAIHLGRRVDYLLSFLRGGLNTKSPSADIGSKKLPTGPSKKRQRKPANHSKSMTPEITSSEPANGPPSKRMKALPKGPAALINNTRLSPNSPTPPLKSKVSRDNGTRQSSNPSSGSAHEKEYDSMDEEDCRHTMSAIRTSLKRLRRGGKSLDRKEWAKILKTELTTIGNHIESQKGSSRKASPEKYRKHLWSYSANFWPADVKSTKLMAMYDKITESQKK

For the compound `CCOc1ccc(-n2nnc(C(=O)O)c2-c2ccccn2)cc1`, the Percent Effect in assay [1] was -1.24%; in assay [2], 7.89%; in assay [3], 4.82%; in assay [4], -2.3%; with Trypanosoma cruzi it was 0.487%; in [5], 0%. For the same compound, the Percent Effect is 29.2% in assay [6]; 5.63% in the assay listed under Homo sapiens; 3.19% in [7]; 13% in assay [8]; -4.17% in assay [9].

Take `Cc1noc(Cl)c1CC(=O)N1CCCC(n2cccn2)C1` (centres undefined): the Percent Effect was -7.2% in assay [1]; 15.8% in assay [2]; -1.76% in [3]; 0.841% in assay [4]; -0.0934% in the assay with Trypanosoma cruzi; -3.96% in [5]. Besides, the Percent Effect was 0.592% in assay [6]; -4.99% in the assay listed under Homo sapiens; 10.3% in assay [7]; 16.1% in [8]; 1.45% in assay [9].

For the compound `CCN1CCn2c(C)cnc2C12CCN(C(=O)CC(C)C)CC2`, the Percent Effect in assay [1] is -1.23%; in assay [2], 10.7%; in assay [3], 6.38%; in assay [4], -1.92%; in the assay on Trypanosoma cruzi it was -4.83%; in assay [5], -59%. Moreover, the Percent Effect was 18.1% in assay [6]; 1.06% in the assay listed under Homo sapiens; 0% in assay [7]; 5% in [8]; -5.61% in assay [9].

On to `O=C(NC1(c2cccc(F)c2)CCOCC1)c1cc[nH]n1`, for which the Percent Effect was -4.6% in assay [1]; 5.2% in [2]; 0.0633% in assay [3]; 4.75% in [4]; 0.885% in the assay on Trypanosoma cruzi; -23.4% in assay [5]. Moreover, the Percent Effect in [6] was 5.32%; in the assay listed under Homo sapiens it was 4.47%; in assay [7], 2.15%; in assay [8] it was 3.7%; in assay [9], -1.53%.

As for `CC(C)c1nc(CN(C)C2CCN(CC(F)(F)F)C2)no1` (centres undefined), the Percent Effect in assay [1] is -5.29%; in assay [2] it was 5.48%; in assay [3] it was -3.78%; in [4], -4.08%; in the assay with Trypanosoma cruzi, -0.588%; in [5], 2.73%. The Percent Effect was 6.57% in assay [6]; -2.57% in the assay listed under Homo sapiens; 4.3% in assay [7]; 10% in [8]; -1.35% in assay [9].

For the compound `CC(C)NC(=O)N1CCC2(COCc3cnc(-c4cccnc4)nc32)C1` (centres undefined), the Percent Effect in [1] is -3.55%; in assay [2], 2.7%; in assay [3], 6.5%; in [4], 0.534%; in the assay on Trypanosoma cruzi, -6.94%; in assay [5], 4.78%. Further, the Percent Effect came to 12% in assay [6]; 6.17% in the assay listed under Homo sapiens; 1.08% in [7]; 5.13% in [8]; 2.74% in assay [9].

In the case of `Clc1cc(CN2CCCC2Cn2cncn2)c2ncccc2c1` (centres undefined), the Percent Effect in [1] is -4.67%; in assay [2], 2.7%; in assay [3], -1.32%; in [4] it was -0.586%; in the assay on Trypanosoma cruzi, -2.88%; in [5] it was -12.4%. The Percent Effect in assay [6] was 3.95%; in the assay listed under Homo sapiens, -0.129%; in assay [7] it was 2.97%; in assay [8], 6.1%; in [9] it was -2.39%.

Regarding `Cc1cncc(C(=O)N2CCCC(C(=O)CCc3ccccc3)C2)c1` (centres undefined), the Percent Effect was 3.06% in assay [1]; 2.74% in assay [2]; 1.42% in assay [3]; 1.76% in [4]; -5.88% in the assay on Trypanosoma cruzi; 4.54% in [5]. The Percent Effect was 19.2% in [6]; 14.7% in the assay filed under Homo sapiens; 4.3% in assay [7]; 15% in assay [8]; -12.2% in [9].

Regarding `O=C(Cc1cccc(F)c1)NCCNCc1cccc(O)c1`, the Percent Effect in assay [1] was -1.42%; in assay [2] it was -5.2%; in assay [3], 13.5%; in assay [4], 6.95%; with Trypanosoma cruzi, 0.749%; in [5], 3.56%. Further, the Percent Effect was -0.169% in assay [6]; 3.07% in the assay listed under Homo sapiens; 8.74% in [7]; 12.2% in [8]; -4.75% in assay [9].
